Experimental data taken from the supplement of paper PMC6555819.

Assays:
Assay in all cases: PBM binding z-score (relative to random genomic background probes); higher = stronger binding; sequences stand for … in GC…GCGATTGACAGCGTAGAATGAAGG
[1] = system: FXR:RXRa (NR concentration 270 nM, RXRa partner concentration 90 nM)
How it was run: (§1)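 Probes were double-stranded and carried 34-nt variable regions with direct-repeat seeds, single-nucleotide variants, half-site ablations and random human genomic background sequences, printed on custom Agilent 4×180K protein-binding microarrays. Arrays were incubated 1 h with ligand-free nuclear receptor dimers in PBS pH 7.4, 2% milk, 0.02% Triton X-100, 1 mM DTT, 0.2 mg/mL BSA and 0.4 mg/ml salmon testes DNA. Antibodies against each partner (one per run) detected binding, and scanned fluorescence was regression-normalized. Binding z-scores use the random background probes as reference.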

[2] = system: LXRa:RXRa (NR concentration 270 nM, RXRa partner concentration 90 nM)
How it was run: as §1

[3] = system: LXRa homodimer (NR concentration 270 nM)
How it was run: as §1

[4] = system: LXRb:RXRa (NR concentration 270 nM, RXRa partner concentration 90 nM)
How it was run: as §1

[5] = system: LXRb homodimer (NR concentration 270 nM)
How it was run: as §1

[6] = system: PPARa:RXRa (NR concentration 270 nM, RXRa partner concentration 90 nM)
How it was run: as §1

[7] = system: PPARg:RXRa (NR concentration 180 nM, RXRa partner concentration 90 nM)
How it was run: as §1

[8] = system: PPARg:RXRa 270nM:90nM, anti-RXR (NR concentration 270 nM, RXRa partner concentration 90 nM)
How it was run: as §1

[9] = system: PPARg:RXRa 30nM:10nM, anti-RXR (NR concentration 30 nM, RXRa partner concentration 10 nM)
How it was run: as §1

[10] = system: PPARg:RXRa 90nM:30nM, anti-RXR (NR concentration 90 nM, RXRa partner concentration 30 nM)
How it was run: as §1

[11] = system: PPARg:RXRa DBDmut IVT, anti-RXR (DBD mutation: RXRa K156A/R161A, NR concentration 270 nM, RXRa partner concentration 90 nM)
How it was run: as §1

[12] = system: PPARg:RXRa IVT, anti-PPARg (NR concentration 270 nM, RXRa partner concentration 90 nM)
How it was run: as §1

[13] = system: PPARg DBDmut:RXRa IVT, anti-PPARg (DBD mutation: PPARg1 K132A/R137A, NR concentration 270 nM, RXRa partner concentration 90 nM)
How it was run: as §1

[14] = system: PPARg DBDmut IVT, anti-PPARg (DBD mutation: PPARg1 K132A/R137A, NR concentration 270 nM)
How it was run: as §1

[15] = system: PPARg homodimer (NR concentration 180 nM)
How it was run: as §1

[16] = system: PXR:RXRa (NR concentration 270 nM, RXRa partner concentration 90 nM)
How it was run: as §1

[17] = system: PXR homodimer (NR concentration 270 nM)
How it was run: as §1

[18] = system: RARa:RXR (NR concentration 270 nM, RXRa partner concentration 90 nM)
How it was run: as §1

[19] = system: RARa homodimer (NR concentration 270 nM)
How it was run: as §1

[20] = system: RARb:RXRa (NR concentration 270 nM, RXRa partner concentration 90 nM)
How it was run: as §1

| Sequence | PBM binding z-score [1] | PBM binding z-score [2] | PBM binding z-score [3] | PBM binding z-score [4] | PBM binding z-score [5] | PBM binding z-score [6] | PBM binding z-score [7] | PBM binding z-score [8] | PBM binding z-score [9] | PBM binding z-score [10] | PBM binding z-score [11] | PBM binding z-score [12] | PBM binding z-score [13] | PBM binding z-score [14] | PBM binding z-score [15] | PBM binding z-score [16] | PBM binding z-score [17] | PBM binding z-score [18] | PBM binding z-score [19] | PBM binding z-score [20] |
| --- | --- | --- | --- | --- | --- | --- | --- | --- | --- | --- | --- | --- | --- | --- | --- | --- | --- | --- | --- | --- |
| TAGCCTGGGTCAGATCGGGCCAGTATACGCTATA | 1.63 | 0.208 | -0.918 | 0.153 | -0.84 | 1.32 | 0.579 | 0.64 | -0.488 | 0.167 | -0.428 | 0.885 | -0.83 | -0.762 | -0.849 | 0.931 | -0.947 | 0.69 | -0.739 | 2.33 |
| CTACCAAGGTGAACAAGGTCGTAGATTACTATTC | 1.44 | 1.27 | -0.0649 | 1.62 | -0.766 | 2.66 | 1.19 | 1.36 | 0.159 | 0.588 | 2.43 | 2.87 | 0.349 | 0.813 | 0.756 | 2.37 | 0.924 | 2.56 | 0.0983 | 2.17 |
| CCTACTGGGCCATGGTCATTGATCAGTCAAAGCA | 0.0298 | -0.313 | -0.591 | -0.226 | -1.02 | 0.969 | 1.05 | 1.3 | -0.281 | 0.872 | 3.04 | 3.48 | -0.574 | -0.734 | 0.222 | -0.316 | -0.489 | -0.363 | -1.03 | 0.532 |
| TCGCCTAGGTCATGCGGGCCAGTATAGTGTCGGC | 4.09 | 2.65 | 0.228 | 1.72 | -0.926 | 3.47 | 1.56 | 2.12 | 1.32 | 1.71 | 2.3 | 2.74 | -0.0945 | -0.593 | 0.827 | 1.45 | -0.348 | 2.59 | -0.685 | 3.87 |
| CGAGCTAGGTCAGAACAGGACAGTGAAGGATGAT | 1.62 | 0.749 | -0.308 | -0.00924 | -0.647 | 1.11 | 1.11 | 0.596 | -0.277 | 0.0129 | 1.93 | 1.04 | -1.14 | -1.15 | 0.363 | 0.798 | -0.245 | 0.682 | -0.341 | 2.89 |
| CCTACTGGGCCGAAGGTCATTGATTCCAATGCTC | 2.23 | 2.47 | 1.02 | 2.44 | -0.461 | 4.85 | 9.28 | 9.02 | 8.18 | 10.3 | 1.48 | 5.21 | -0.502 | -0.797 | 1.81 | 2.9 | 0.597 | 3.05 | 0.247 | 2.88 |
| CCGACTGGGGCAGAAAGGTTACCCTACCATCCGG | 0.191 | 0.465 | -0.126 | 0.448 | -1.02 | 1.5 | 1.17 | 2.33 | 0.336 | 1.78 | 1.23 | 1.93 | -1.08 | -1.51 | 0.207 | 0.618 | -0.304 | 1.34 | -0.533 | 1.73 |
